# From the supplement of paper PMC4466140
# B1: unnamed (peptide)
# chain: EAEEAAPQLPSRSSA
# B2: unnamed (peptide)
# chain: RKQRSIPLSPIVPES
# How the values were obtained:
# Test in all cases: SPOT peptide array binding signal intensity (averaged, normalized) (arbitrary units (background-subtracted, floor 0; scale differs between SH3 domains)); higher = stronger binding of the SH3 domain to the peptide
# AgAbp1 = target: AgAbp1
# In short: (§1)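 GST-SH3 fusions from four yeast species, purified on glutathione Sepharose, were incubated at 10 μg/ml overnight at 4°C on membranes of synthetic 15-mer peptides in which cysteines were replaced with serines. Binding signal is the normalized, background-subtracted spot intensity averaged over replicates, in domain-specific arbitrary units.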
# AgBbc1 = target: AgBbc1
# In short: as §1
# AgBem1-D1 = target: AgBem1-D1
# In short: as §1
# AgBzz1-D1 = target: AgBzz1-D1
# In short: as §1
# AgBzz1-D2 = target: AgBzz1-D2
# In short: as §1
# AgCyk3 = target: AgCyk3
# In short: as §1
# AgFus1 = target: AgFus1
# In short: as §1
# AgHof1 = target: AgHof1
# In short: as §1
# AgHse1 = target: AgHse1
# In short: as §1
# AgLsb1 = target: AgLsb1
# In short: as §1
# AgLsb4 = target: AgLsb4
# In short: as §1
# AgMyo5 = target: AgMyo5
# In short: as §1
# AgNbp2 = target: AgNbp2
# In short: as §1
# AgRvs167 = target: AgRvs167
# In short: as §1
# AgSho1 = target: AgSho1
# In short: as §1
# AgSla1-D1-D2 = target: AgSla1-D1-D2
# In short: as §1
# AgSla1-D3 = target: AgSla1-D3
# In short: as §1
# CaAbp1-D1 = target: CaAbp1-D1
# In short: as §1
# CaAbp1-D2 = target: CaAbp1-D2
# In short: as §1
# CaBbc1 = target: CaBbc1
# In short: as §1
# CaBem1-D1 = target: CaBem1-D1
# In short: as §1
# CaBzz1-D1 = target: CaBzz1-D1
# In short: as §1
# CaBzz1-D2 = target: CaBzz1-D2
# In short: as §1
# CaCyk3 = target: CaCyk3
# In short: as §1
# CaFus1 = target: CaFus1
# In short: as §1
# CaHof1 = target: CaHof1
# In short: as §1
# CaHse1 = target: CaHse1
# In short: as §1
# CaLsb1 = target: CaLsb1
# In short: as §1
# CaLsb4 = target: CaLsb4
# In short: as §1
# CaMyo5 = target: CaMyo5
# In short: as §1
# CaNbp2 = target: CaNbp2
# In short: as §1
# CaRvs167 = target: CaRvs167
# In short: as §1
# CaRvs167-3 = target: CaRvs167-3
# In short: as §1
# CaSho1 = target: CaSho1
# In short: as §1
# CaSla1-D1-D2 = target: CaSla1-D1-D2
# In short: as §1
# CaSla1-D3 = target: CaSla1-D3
# In short: as §1
# ScAbp1 = target: ScAbp1
# In short: as §1
# ScBbc1 = target: ScBbc1
# In short: as §1
# ScBem1-D1 = target: ScBem1-D1
# In short: as §1
# ScBzz1-D1 = target: ScBzz1-D1
# In short: as §1
# ScBzz1-D2 = target: ScBzz1-D2
# In short: as §1
# ScCyk3 = target: ScCyk3
# In short: as §1
# ScFus1 = target: ScFus1
# In short: as §1
# ScHof1 = target: ScHof1
# In short: as §1
# ScHse1 = target: ScHse1
# In short: as §1
# ScLsb1 = target: ScLsb1
# In short: as §1
# ScLsb2 = target: ScLsb2
# In short: as §1
# ScLsb3 = target: ScLsb3
# In short: as §1
# ScLsb4 = target: ScLsb4
# In short: as §1
# ScMyo3 = target: ScMyo3
# In short: as §1
# ScMyo5 = target: ScMyo5
# In short: as §1
# ScNbp2 = target: ScNbp2
# In short: as §1
# ScPex13 = target: ScPex13
# In short: as §1
# ScRvs167 = target: ScRvs167
# In short: as §1
# ScSho1 = target: ScSho1
# In short: as §1
# ScSla1-D1-D2 = target: ScSla1-D1-D2
# In short: as §1
# ScSla1-D3 = target: ScSla1-D3
# In short: as §1
# SpAbp1-D1 = target: SpAbp1-D1
# In short: as §1
# SpBbc1 = target: SpBbc1
# In short: as §1
# SpBzz1-D1 = target: SpBzz1-D1
# In short: as §1
# SpBzz1-D2 = target: SpBzz1-D2
# In short: as §1
# SpCyk3 = target: SpCyk3
# In short: as §1
# SpHof1 = target: SpHof1
# In short: as §1
# SpHof1-2 = target: SpHof1-2
# In short: as §1
# SpHof1-3 = target: SpHof1-3
# In short: as §1
# SpHse1 = target: SpHse1
# In short: as §1
# SpLsb1 = target: SpLsb1
# In short: as §1
# SpLsb4 = target: SpLsb4
# In short: as §1
# SpMyo1 = target: SpMyo1
# In short: as §1
# SpNbp2 = target: SpNbp2
# In short: as §1
# SpPex13 = target: SpPex13
# In short: as §1
# SpRvs167 = target: SpRvs167
# In short: as §1
# SpSla1-D1-D2 = target: SpSla1-D1-D2
# In short: as §1
# SpSla1-D3 = target: SpSla1-D3
# In short: as §1
binder,measurement,setting,value
B1,SPOT peptide array binding signal intensity,AgAbp1,7
same,SPOT peptide array binding signal intensity,AgBbc1,≤ 0
same,SPOT peptide array binding signal intensity,AgBem1-D1,≤ 0
same,SPOT peptide array binding signal intensity,AgBzz1-D1,8.5
same,SPOT peptide array binding signal intensity,AgBzz1-D2,8.5
same,SPOT peptide array binding signal intensity,AgCyk3,≤ 0
same,SPOT peptide array binding signal intensity,AgFus1,8
same,SPOT peptide array binding signal intensity,AgHof1,0.5
same,SPOT peptide array binding signal intensity,AgHse1,3.5
same,SPOT peptide array binding signal intensity,AgLsb1,16
same,SPOT peptide array binding signal intensity,AgLsb4,3510
same,SPOT peptide array binding signal intensity,AgMyo5,≤ 0
same,SPOT peptide array binding signal intensity,AgNbp2,≤ 0
same,SPOT peptide array binding signal intensity,AgRvs167,11.3
same,SPOT peptide array binding signal intensity,AgSho1,≤ 0
same,SPOT peptide array binding signal intensity,AgSla1-D1-D2,≤ 0
same,SPOT peptide array binding signal intensity,AgSla1-D3,2
same,SPOT peptide array binding signal intensity,CaAbp1-D1,≤ 0
same,SPOT peptide array binding signal intensity,CaAbp1-D2,≤ 0
same,SPOT peptide array binding signal intensity,CaBbc1,≤ 0
same,SPOT peptide array binding signal intensity,CaBem1-D1,≤ 0
same,SPOT peptide array binding signal intensity,CaBzz1-D1,1
same,SPOT peptide array binding signal intensity,CaBzz1-D2,3.25
same,SPOT peptide array binding signal intensity,CaCyk3,≤ 0
same,SPOT peptide array binding signal intensity,CaFus1,5
same,SPOT peptide array binding signal intensity,CaHof1,0.25
same,SPOT peptide array binding signal intensity,CaHse1,6.75
same,SPOT peptide array binding signal intensity,CaLsb1,1.75
same,SPOT peptide array binding signal intensity,CaLsb4,6000
same,SPOT peptide array binding signal intensity,CaMyo5,1
same,SPOT peptide array binding signal intensity,CaNbp2,≤ 0
same,SPOT peptide array binding signal intensity,CaRvs167,340
same,SPOT peptide array binding signal intensity,CaRvs167-3,6.25
same,SPOT peptide array binding signal intensity,CaSho1,≤ 0
same,SPOT peptide array binding signal intensity,CaSla1-D1-D2,≤ 0
same,SPOT peptide array binding signal intensity,CaSla1-D3,≤ 0
same,SPOT peptide array binding signal intensity,ScAbp1,6
same,SPOT peptide array binding signal intensity,ScBbc1,≤ 0
same,SPOT peptide array binding signal intensity,ScBem1-D1,≤ 0
same,SPOT peptide array binding signal intensity,ScBzz1-D1,9
same,SPOT peptide array binding signal intensity,ScBzz1-D2,10
same,SPOT peptide array binding signal intensity,ScCyk3,1
same,SPOT peptide array binding signal intensity,ScFus1,≤ 0
same,SPOT peptide array binding signal intensity,ScHof1,4.25
same,SPOT peptide array binding signal intensity,ScHse1,≤ 0
same,SPOT peptide array binding signal intensity,ScLsb1,283
same,SPOT peptide array binding signal intensity,ScLsb2,12.5
same,SPOT peptide array binding signal intensity,ScLsb3,7150
same,SPOT peptide array binding signal intensity,ScLsb4,3370
same,SPOT peptide array binding signal intensity,ScMyo3,≤ 0
same,SPOT peptide array binding signal intensity,ScMyo5,≤ 0
same,SPOT peptide array binding signal intensity,ScNbp2,≤ 0
same,SPOT peptide array binding signal intensity,ScPex13,128
same,SPOT peptide array binding signal intensity,ScRvs167,1500
same,SPOT peptide array binding signal intensity,ScSho1,≤ 0
same,SPOT peptide array binding signal intensity,ScSla1-D1-D2,7
same,SPOT peptide array binding signal intensity,ScSla1-D3,0.75
same,SPOT peptide array binding signal intensity,SpAbp1-D1,≤ 0
same,SPOT peptide array binding signal intensity,SpBbc1,≤ 0
same,SPOT peptide array binding signal intensity,SpBzz1-D1,≤ 0
same,SPOT peptide array binding signal intensity,SpBzz1-D2,≤ 0
same,SPOT peptide array binding signal intensity,SpCyk3,1
same,SPOT peptide array binding signal intensity,SpHof1,0.5
same,SPOT peptide array binding signal intensity,SpHof1-2,3.5
same,SPOT peptide array binding signal intensity,SpHof1-3,1
same,SPOT peptide array binding signal intensity,SpHse1,0.5
same,SPOT peptide array binding signal intensity,SpLsb1,4.25
same,SPOT peptide array binding signal intensity,SpLsb4,6420
same,SPOT peptide array binding signal intensity,SpMyo1,≤ 0
same,SPOT peptide array binding signal intensity,SpNbp2,≤ 0
same,SPOT peptide array binding signal intensity,SpPex13,0.5
same,SPOT peptide array binding signal intensity,SpRvs167,2390
same,SPOT peptide array binding signal intensity,SpSla1-D1-D2,2
same,SPOT peptide array binding signal intensity,SpSla1-D3,1
B2,SPOT peptide array binding signal intensity,AgAbp1,7
same,SPOT peptide array binding signal intensity,AgBbc1,17
same,SPOT peptide array binding signal intensity,AgBem1-D1,77
same,SPOT peptide array binding signal intensity,AgBzz1-D1,15.5
same,SPOT peptide array binding signal intensity,AgBzz1-D2,32
same,SPOT peptide array binding signal intensity,AgCyk3,2
same,SPOT peptide array binding signal intensity,AgFus1,104
same,SPOT peptide array binding signal intensity,AgHof1,35.5
same,SPOT peptide array binding signal intensity,AgHse1,375
same,SPOT peptide array binding signal intensity,AgLsb1,1.5
same,SPOT peptide array binding signal intensity,AgLsb4,45.5
same,SPOT peptide array binding signal intensity,AgMyo5,0.25
same,SPOT peptide array binding signal intensity,AgNbp2,59
same,SPOT peptide array binding signal intensity,AgRvs167,3.33
same,SPOT peptide array binding signal intensity,AgSho1,13
same,SPOT peptide array binding signal intensity,AgSla1-D1-D2,≤ 0
same,SPOT peptide array binding signal intensity,AgSla1-D3,3
same,SPOT peptide array binding signal intensity,CaAbp1-D1,236
same,SPOT peptide array binding signal intensity,CaAbp1-D2,98.5
same,SPOT peptide array binding signal intensity,CaBbc1,175
same,SPOT peptide array binding signal intensity,CaBem1-D1,13
same,SPOT peptide array binding signal intensity,CaBzz1-D1,58
same,SPOT peptide array binding signal intensity,CaBzz1-D2,136
same,SPOT peptide array binding signal intensity,CaCyk3,48
same,SPOT peptide array binding signal intensity,CaFus1,368
same,SPOT peptide array binding signal intensity,CaHof1,0.25
same,SPOT peptide array binding signal intensity,CaHse1,12.2
same,SPOT peptide array binding signal intensity,CaLsb1,0.5
same,SPOT peptide array binding signal intensity,CaLsb4,64
same,SPOT peptide array binding signal intensity,CaMyo5,3.5
